Results reported in ChEMBL document CHEMBL4513216, “Probing the Open Global Health Chemical Diversity Library for Multistage-Active Starting Points for Next-Generation Antimalarials” (ACS Infect Dis, 2020).
The campaign covered roughly 69,000 compounds. About 8,600 (12%) showed an effect of 50% or more. The entries come from a sample that favours strong results as a whole.

The molecules below were run on Plasmodium berghei (assay: Screen against P. berghei liver stage (PbLuc), transformed with Luciferase, at 10uM). Details: tested at 10 uM.
Format: functional, HepG2

Compound	INHIBITION [%]
O=c1cc(N2CCCC2)cnn1Cc1noc(C2CCCO2)n1 (centres undefined)	47.1
Cc1ccc(CNC(c2cccc(F)c2)c2nccn2C)o1 (centres undefined)	24.2
CC(=O)N1CCCN(S(=O)(=O)c2cc3ccccc3o2)CC1	16.6
CCN(Cc1noc(C2CCC2)n1)C(=O)c1cnc2ccccc2c1	7.44
Cc1cnn(CC2CN(Cc3nc4cccnc4[nH]3)CCO2)c1 (centres undefined)	45.1
CCCNC(=O)c1cc(Br)c2c(c1)OCCO2	31.2
O=C1COc2ccc(C(=O)NS(=O)(=O)c3ccccc3F)cc2N1	14.1
O=C(CCCc1ccccn1)N1CCCC1c1noc(C2CC2)n1 (centres undefined)	0.411
CN1CCCN(C(=O)NCCOc2ccc3c(c2)OCO3)CC1	33.3
O=C(NCCO)c1coc(CN2CCN(c3ccccc3F)CC2)n1	26.9
CCc1ccc(CN2C[C@@H]3OCCN(c4ccnc(N(C)C)n4)[C@@H]3C2)o1	85.1
COCCN1C[C@H]2[C@@H](C1)N(Cc1cnn(C)c1)CC[C@H]2OC	-4.88
Cc1cc(C(F)(F)F)c2c(=O)n(Cc3cc(C)on3)n(C)c2n1	42.1
Cc1ccc(-c2csc3c(=O)[nH]c(N4CCCC(C(=O)O)C4)nc23)cc1 (centres undefined)	32.8
CC(C)c1noc(CCCC(=O)NCCOc2ccccc2)n1	46.4
O=C(NCC(O)c1cccc(F)c1)c1cccnc1O (centres undefined)	50.1
C1CCc2nnc(CNc3nc(C4CC4)nc4c3CCNCC4)n2CC1	3.06
c1cc(CN2CC[C@@H]3CN(c4cnccn4)C[C@@H]3C2)ccn1	27.6
CN(Cc1ccccc1O)CC1CCCN(CCc2ccc(Cl)cc2)C1 (centres undefined)	5.36
Cn1ccc(CN2CCC(Oc3ccccc3)CC2)cc1=O	25.6
CC(C)NC(=O)CC1COC2(CCN(Cc3cccnc3)CC2)C1 (centres undefined)	13.7
CN(CCn1cccn1)C1CCCN(Cc2noc(C3CC3)n2)C1 (centres undefined)	39.7
CO[C@@H]1CCC[C@@H](NC(=O)C(C)(C)c2cccc(F)c2)[C@H]1O	10.855

Compound	INHIBITION [%]
O=C(CC1CC1)N[C@@H]1CN(C(=O)c2ccsc2)C[C@@H]2CCCO[C@@H]21	63.8
CC(Cn1cc(Br)cn1)C(=O)Nc1ccn(C)n1 (centres undefined)	15.7
COCCNC(=O)Cn1c(C)cc2nc(SC)n(CC(C)C)c(=O)c21	89.9
CC(C)Oc1ccccc1C1CC(=O)Nc2c1cnn2C (centres undefined)	-31.6
CCc1nc(NCCCn2cccn2)c2c(n1)c(C)nn2C	10.3
CCC(NC1CCN(C(=O)c2ccccc2)CC1)c1cccs1 (centres undefined)	7.22
Cc1cnn(CC(=O)N2CCCN(c3ncccc3C#N)CC2)c1	-14.7
COc1cc(Cl)c(NC(=O)NCCn2cccc2)cc1OC	-102
CCC(CO)NC(=O)c1ccc2ccc(N(C)CC3CC3)n2c1 (centres undefined)	-24.3
Cc1cnc(C(=O)N2CCCC(c3c(C)c(=O)nc4n3CCC4)C2)cn1 (centres undefined)	-17.7
O=C(NCC1CC1)C1CCC2(CCN(C(=O)c3ccncc3)CC2)O1 (centres undefined)	-6.05
CN1CCC(n2nc(Cc3cccc(Cl)c3)nc2Cn2cnnn2)CC1	15.7
Cc1cnn(CC2CN(CCCc3nc4ccccc4o3)CCO2)c1 (centres undefined)	-12.1
CCNC(=O)N(C)Cc1ccc(SC)c(OC)c1	55.1
CC1CCN(CCCNS(=O)(=O)c2cc(F)cc(F)c2)CC1	51.4
Cc1cnn(CC2CN(c3nc4ccccc4o3)CCO2)c1 (centres undefined)	44.1
Cn1ccnc1CN(Cc1ccccn1)Cc1ccccc1Cl	79.6
COc1ccc(C(C)Nc2ncnc3c2NC(=O)CN3)cc1 (centres undefined)	8.49
COc1cc(OC)cc(C2SCC(=O)Nc3ccsc32)c1 (centres undefined)	3.68
CN1CCN(C(CNC(=O)c2ccc(Cl)cc2F)c2cccs2)CC1 (centres undefined)	66.7
O=C(c1ccncc1)N(CCO)Cc1cc(Br)ccc1F	35.6
CN(C)S(=O)(=O)c1ccc(=O)n(CC2CCCO2)c1 (centres undefined)	-28.9
CN(Cc1ccccc1)C(=O)CCS(=O)(=O)c1ccc2c(c1)OCCO2	41.4

Compound	INHIBITION [%]
O=C(c1ccccn1)N1Cc2nccn2CC(CN2CCOCC2)C1 (centres undefined)	38.7
Cn1cc(C2CCCN2C(=O)c2ccc(OCC3CC3)nc2)cn1 (centres undefined)	-27
CN1CCN(c2ccc(F)cc2C(N)=O)CC1	58.7
Cc1nc[nH]c1CN1C[C@@H]2OCCN(c3ncccn3)[C@@H]2C1	42.7
COc1ncccc1CNC(=O)C1CC(=O)N(C)C1 (centres undefined)	10.6
Cc1nc(C)n(C2CCCN(C(=O)Cc3csc(C(C)C)n3)C2)n1 (centres undefined)	26.4
CC(=O)N1[C@H](Cn2cncn2)C[C@@H]2CN(Cc3cccnc3)CC[C@@H]21	35.4
CCOc1ccccc1C(=O)N1CC(=O)N(C2CCC2)CC(O)C1 (centres undefined)	16.9
CN(Cc1noc(C(C)(C)C)n1)Cc1ccccc1N1CCCCC1	90.4
CN(Cc1ccco1)Cc1ccccc1CNC(=O)c1ccc[nH]1	30.1
CN(CCO)CC1COCCN1C(=O)CCC1CCCC1 (centres undefined)	39.3
Cn1cc(C(=O)N2CCC(c3cc(CCO)n(C)n3)C2)cn1 (centres undefined)	0.696
COCC1CN(C(=O)COc2ccc(C)cc2)Cc2cn(C)nc21 (centres undefined)	5.96
CC(C)OCCCNC(=O)C1CC(=O)N(c2n[nH]c3cccc(F)c23)C1 (centres undefined)	-10.9
CCc1ncc2c(n1)CN(c1cc(NCCO)nc(N)n1)C2	-63.2
Cn1c(=O)n(C)c2cc(NS(=O)(=O)Cc3ccccc3)ccc21	2.03
Nc1nccnc1C(=O)NCCCNc1ccc(C(F)(F)F)cn1	25.55
COc1ncccc1CNC(=O)N1CCC(CN2CCOCC2)CC1	29.4
CCC(=O)NC1CCCN(C(=O)Nc2cc(-c3ccccc3)on2)C1 (centres undefined)	52.6
Cc1cc(-c2cnc(N3CCN(C)CC3)nc2-c2ccc(C)s2)on1	69.4
CNC(=O)[C@H]1C[C@@H]2CN(c3cc(OC)ncn3)C[C@@H]2N1C(C)C	55.6
CC1Cc2ccccc2N1C(=O)Cn1nc(-c2cccs2)cc(N)c1=O (centres undefined)	18.3
CCc1nnsc1C(=O)NC1CCN(c2ccccn2)CC1	-7.9

Compound	INHIBITION [%]
CC(=O)N1CCC2(CN(CC3CCCC3)C2)C1	39.5
CCOCCn1c(=O)[nH]c2cc(C(=O)N(C)Cc3ccno3)ccc21	8.35
Cc1ccc2c(n1)N(CC1CC1)CCN(Cc1cnn(C)c1)C2	55.4
CS(=O)(=O)N1CCO[C@@H]2CN(C(=O)c3cccnc3)C[C@@H]2C1	2.7
Cc1ncc(CNCC(=O)NC2CCCCC2)n1-c1ccccc1	65
CC(=O)N1Cc2nccn2CC(CNC(=O)c2cccnc2)C1 (centres undefined)	-48.4
O=C(N[C@H]1CN(Cc2ccsc2)[C@@H]2CCCO[C@H]12)C1CC1	48.2
Cc1nn(C)c(Cl)c1S(=O)(=O)N(C)c1ccc(Cl)cn1	14.4
O=C1CCC(=O)N1CCn1nnc(-c2cccc(Cl)c2)n1	-5.57
CN(C)[C@H]1CCCCN(C(=O)CCc2csc(N)n2)C1	16.8
O=C(Cn1c(=O)[nH]c2cn(-c3ccccc3)c(=O)n21)NC1CCCCC1	-6.61
COCC(=O)NCC1CCC(c2nnc(-c3ccncc3)o2)CC1 (centres undefined)	13.7
CN1CC(=O)N(c2ccccc2)CC12CCN(C(=O)c1cccs1)C2 (centres undefined)	17.1
CCN(CC)C(=O)c1nnsc1-c1ccccc1	7.25
CCn1cnnc1CNC(=O)c1ccc(Cl)cc1F	36.2
Cc1cccc(Nc2noc3c2CN(C(=O)c2ccn(C)n2)CC3)c1C	-14.225
O=C(CC1CC1)N[C@@H]1CN(Cc2ccoc2)C[C@@H]2CCCO[C@@H]21	3.25
Cn1cnnc1CN1CCC2(CCCN(C3CCCC3)C2=O)C1 (centres undefined)	-15.6
Cn1cc(C2CCCN2C(=O)CCCc2cccs2)cn1 (centres undefined)	9.14
Cc1ccc2cc(C(=O)N3CCCN(C)CC3)ccc2n1	48
Cc1cccc(-c2nnn3c2COC(CNS(=O)(=O)C2CC2)C3)c1 (centres undefined)	44.8
COc1cccc(C2CC(=O)Nc3nc(N4CCOCC4)sc32)c1OC (centres undefined)	13.4
CC(C)CC(=O)N1CCC2(CC1)COCCN2Cc1ccc(F)cc1	56.7

Compound	INHIBITION [%]
COc1c(CNCc2ccc(CS(C)(=O)=O)cc2)c(C)nn1C	43.2
CCOCCC(=O)N(CCC#N)c1ccc(C)c(C)c1	-2.27
Cc1ccc(-c2nc(CNC3CCc4ncnn4C3)co2)cc1 (centres undefined)	12.7
COc1ccc(-c2cn3c(n2)CO[C@@H](CNCc2ccccn2)C3)cc1	66.9
Cc1cnc(CN(Cc2ccccc2)CC2CCOCC2)cn1	14.2
OCCCN1CCCC1c1nc(Cc2ccc(F)cc2)no1 (centres undefined)	14.9
CCc1cc(O)nc(C2CCCN(Cc3ccncc3)C2)n1 (centres undefined)	47.1
Cc1ncsc1C(=O)NCc1cccs1	35.8
CC(=O)N1CCO[C@@H]2CN(S(=O)(=O)c3ccc(F)cc3)CC[C@@H]2C1	45.4
CC(=O)N1CCCC(c2nc(-c3ccccc3)c[nH]2)C1 (centres undefined)	16.6
CC(C)NC(=O)CNC(=O)c1csc(Cc2ccccc2F)n1	-20.6
NCCO[C@H]1C[C@@H](O)C12CCN(Cc1c(F)cccc1F)CC2	52.2
CSCCC(=O)N1CCCC(n2ccnc2)C1 (centres undefined)	-6.14
CC(C)c1cc(N2CCC(NS(C)(=O)=O)CC2)n2nccc2n1	61.2
Cn1ccnc1CN1CCN(Cc2noc(C3CC3)n2)CC1	-15.5
O=C1CC(c2ccncc2)C2(CCN(Cc3ccc(F)cc3)CC2)N1 (centres undefined)	1.71
CC(C(N)=O)S(=O)(=O)Cc1cc(Cl)c2c(c1)OCO2 (centres undefined)	16.7
CN(Cc1cc(C2CC2)[nH]n1)C(=O)C(c1cccnc1)N1CCCC1 (centres undefined)	68.4
Cc1ccc2nc(CNCCCOc3ccccc3)cc(O)c2c1 [UCSF924]	75.7
Cc1nc(O)cc(CN2C[C@H](NC(=O)C3CCCC3)[C@@H](C3CC3)C2)n1	-69.6
Cc1nn(C)c(C)c1S(=O)(=O)NCCn1ccc(-c2cccs2)n1	63.1
COc1ccccc1N1CCN(C(=O)CCn2ccnc2C)CC1(C)C	6.31
